Experimental data as given in ChEMBL document CHEMBL3988442, “University of Dundee, Small-Polar-MMV Screening Library” (2021).
For some assays here: Potency and affinity values are given separately.

What was measured:
Parameters in all cases: scale not given: direction of the effect not stated beside the values
[1] = target: Protein translocase subunit SecA (Escherichia coli (strain K12)) (UniProt P10408); assay: Assay to Identify E. coli SecA ATPase Inhibitors; format: functional; conditions: 30 µM
Protein translocase subunit SecA (Escherichia coli (strain K12)), sequence (P10408 whole entry): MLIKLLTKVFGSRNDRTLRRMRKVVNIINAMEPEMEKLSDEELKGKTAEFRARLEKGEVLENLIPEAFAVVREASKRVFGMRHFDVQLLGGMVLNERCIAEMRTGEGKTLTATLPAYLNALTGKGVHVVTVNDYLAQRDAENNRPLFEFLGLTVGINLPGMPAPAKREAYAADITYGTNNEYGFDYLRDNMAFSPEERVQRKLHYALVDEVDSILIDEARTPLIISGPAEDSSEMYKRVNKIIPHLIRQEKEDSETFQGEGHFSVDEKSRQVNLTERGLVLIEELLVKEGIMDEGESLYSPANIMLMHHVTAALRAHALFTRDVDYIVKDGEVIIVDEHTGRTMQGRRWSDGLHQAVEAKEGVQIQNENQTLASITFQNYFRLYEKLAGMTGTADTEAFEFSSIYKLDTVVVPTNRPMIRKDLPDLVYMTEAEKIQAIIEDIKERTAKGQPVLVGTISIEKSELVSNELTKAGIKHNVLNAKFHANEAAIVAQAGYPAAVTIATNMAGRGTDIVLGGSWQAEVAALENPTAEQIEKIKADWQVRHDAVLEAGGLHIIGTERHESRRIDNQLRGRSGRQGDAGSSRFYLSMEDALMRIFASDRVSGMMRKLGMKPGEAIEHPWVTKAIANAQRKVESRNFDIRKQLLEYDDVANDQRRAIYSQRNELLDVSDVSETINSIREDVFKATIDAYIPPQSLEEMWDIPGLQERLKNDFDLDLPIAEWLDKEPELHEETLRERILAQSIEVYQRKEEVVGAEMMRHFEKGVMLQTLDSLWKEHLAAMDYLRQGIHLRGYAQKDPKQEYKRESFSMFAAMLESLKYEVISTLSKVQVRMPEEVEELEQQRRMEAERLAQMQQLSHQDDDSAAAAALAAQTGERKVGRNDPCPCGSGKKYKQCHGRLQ

[2] = target: T1, Ubiquitin-activating enzyme e1, putative (Leishmania donovani (strain BPK282A1)) (UniProt E9BSI1); assay: Leishmania donovani Ubiquitin Activating Enzyme (LdE1); format: functional; conditions: 30 µM
T1 sequence (whole entry): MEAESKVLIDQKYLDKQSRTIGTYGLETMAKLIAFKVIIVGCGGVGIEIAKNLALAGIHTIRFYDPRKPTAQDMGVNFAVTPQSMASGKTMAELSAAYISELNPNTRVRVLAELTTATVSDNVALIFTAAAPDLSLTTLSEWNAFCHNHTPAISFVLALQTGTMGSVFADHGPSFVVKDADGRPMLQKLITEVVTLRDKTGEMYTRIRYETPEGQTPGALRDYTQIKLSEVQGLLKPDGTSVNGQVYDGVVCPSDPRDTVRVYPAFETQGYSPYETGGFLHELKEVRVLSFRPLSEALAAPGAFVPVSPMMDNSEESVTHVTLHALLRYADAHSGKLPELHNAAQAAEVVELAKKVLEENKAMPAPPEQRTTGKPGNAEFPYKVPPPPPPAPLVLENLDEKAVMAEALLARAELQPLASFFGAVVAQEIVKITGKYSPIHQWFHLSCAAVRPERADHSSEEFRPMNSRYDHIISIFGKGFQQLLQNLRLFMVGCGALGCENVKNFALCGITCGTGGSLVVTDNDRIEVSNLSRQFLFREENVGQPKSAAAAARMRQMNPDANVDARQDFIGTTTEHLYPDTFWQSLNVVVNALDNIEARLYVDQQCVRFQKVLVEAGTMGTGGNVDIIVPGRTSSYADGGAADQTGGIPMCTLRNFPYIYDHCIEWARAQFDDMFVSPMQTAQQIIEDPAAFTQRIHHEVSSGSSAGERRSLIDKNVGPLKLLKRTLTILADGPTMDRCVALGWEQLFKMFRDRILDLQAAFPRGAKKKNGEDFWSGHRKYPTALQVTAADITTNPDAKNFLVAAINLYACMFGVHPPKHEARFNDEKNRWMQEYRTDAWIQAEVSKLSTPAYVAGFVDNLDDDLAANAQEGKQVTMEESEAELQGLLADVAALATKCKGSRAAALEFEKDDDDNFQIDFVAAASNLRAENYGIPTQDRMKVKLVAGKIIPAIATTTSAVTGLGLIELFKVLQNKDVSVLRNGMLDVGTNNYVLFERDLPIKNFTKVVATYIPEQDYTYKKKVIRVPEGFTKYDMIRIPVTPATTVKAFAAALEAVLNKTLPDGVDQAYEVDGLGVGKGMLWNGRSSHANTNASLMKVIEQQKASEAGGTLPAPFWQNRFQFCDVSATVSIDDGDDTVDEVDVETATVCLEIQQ

[3] = target: AMP-activated protein kinase, AMPK (Homo sapiens) (UniProt P54646+O43741+P54619+Q9UGJ0+Q9Y478+Q13131+Q9UGI9); assay: AMP-dependent Kinase enzyme assay. An in vitro enzyme assay that detects ADP turnover that is directly proportional to AMPK activity. This uses naive AMPK that is activated during the assay with MK-8722; format: functional; conditions: 30 µM
[4] = target: Sialic acid-binding Ig-like lectin 9 (Homo sapiens) (UniProt Q9Y336); assay: Hs-Siglec9 ALPHAscreen SOP 20170721; conditions: 10 µM
Sialic acid-binding Ig-like lectin 9 (Homo sapiens), sequence (Q9Y336 whole entry): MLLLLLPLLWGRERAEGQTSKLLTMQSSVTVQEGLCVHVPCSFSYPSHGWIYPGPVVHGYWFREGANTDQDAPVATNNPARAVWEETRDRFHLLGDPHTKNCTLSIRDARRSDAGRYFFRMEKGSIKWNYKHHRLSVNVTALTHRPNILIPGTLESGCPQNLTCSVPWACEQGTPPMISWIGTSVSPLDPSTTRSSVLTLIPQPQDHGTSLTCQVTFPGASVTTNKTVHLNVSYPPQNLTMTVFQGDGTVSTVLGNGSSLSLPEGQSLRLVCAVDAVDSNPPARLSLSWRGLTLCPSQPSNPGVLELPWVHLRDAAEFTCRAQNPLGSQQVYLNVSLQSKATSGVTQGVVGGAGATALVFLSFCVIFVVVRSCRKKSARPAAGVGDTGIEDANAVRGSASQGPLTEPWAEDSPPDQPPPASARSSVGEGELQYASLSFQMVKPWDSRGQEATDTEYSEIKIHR

[5] = system: Trypanosoma cruzi; assay: Trypanosoma cruzi phosphomannomutase and mannose-1-phosphate guanylyltransferase assay; format: functional; conditions: 10 µM
[6] = target: T2, Arginase-2, mitochondrial (Homo sapiens) (UniProt P78540); assay: in vitro enzyme assay to detect the production of urea directly proportional to the activity of Arginase II; format: functional; conditions: 33.3 µM; also: in the data most compounds retested in dose-response had high values
T2 sequence (whole entry): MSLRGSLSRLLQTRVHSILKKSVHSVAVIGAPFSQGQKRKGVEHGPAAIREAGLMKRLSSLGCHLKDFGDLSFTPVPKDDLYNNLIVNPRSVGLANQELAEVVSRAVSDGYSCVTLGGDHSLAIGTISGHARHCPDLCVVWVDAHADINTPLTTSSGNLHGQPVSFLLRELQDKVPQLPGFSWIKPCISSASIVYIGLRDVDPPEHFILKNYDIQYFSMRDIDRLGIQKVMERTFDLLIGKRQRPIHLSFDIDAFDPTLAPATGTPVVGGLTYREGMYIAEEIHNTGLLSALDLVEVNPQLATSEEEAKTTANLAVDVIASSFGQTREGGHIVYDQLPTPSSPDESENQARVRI

[7] = target: T3, Proteasome subunit beta (Trypanosoma cruzi) (UniProt O96673); assay: Trypanosoma cruzi proteasome chymotrypsin-like activity (TcProtChymo) assay.; also: in the data most compounds retested in dose-response had high values; format: functional; conditions: 9.37 µM
T3 sequence (whole entry): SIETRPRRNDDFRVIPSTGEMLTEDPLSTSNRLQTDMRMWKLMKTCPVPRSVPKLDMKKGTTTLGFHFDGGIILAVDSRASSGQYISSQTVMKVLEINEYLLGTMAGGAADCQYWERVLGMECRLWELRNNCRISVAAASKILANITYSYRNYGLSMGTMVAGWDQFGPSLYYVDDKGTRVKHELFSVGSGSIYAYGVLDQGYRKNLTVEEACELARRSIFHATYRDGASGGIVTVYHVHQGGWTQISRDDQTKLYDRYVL

[8] = organism: Homo sapiens; assay: To identify inhibition of the IFN signalling (Jak-Stat) pathway via expression of an eGFP reporter gene under the control of an IFN-stimulated response element (ISRE) containing MxA promoter.; format: functional; conditions: 30 µM
[9] = target: T4, Tyrosyl-tRNA synthetase, putative (Trypanosoma cruzi (strain CL Brener)) (UniProt Q4DSP6); assay: Trypanosoma cruzi tyrosyl tRNA synthetase (TcYRS) _High Tyrosine SOP; format: functional; conditions: 30 µM; also: in the data most compounds retested in dose-response had high values
T4 sequence (whole entry): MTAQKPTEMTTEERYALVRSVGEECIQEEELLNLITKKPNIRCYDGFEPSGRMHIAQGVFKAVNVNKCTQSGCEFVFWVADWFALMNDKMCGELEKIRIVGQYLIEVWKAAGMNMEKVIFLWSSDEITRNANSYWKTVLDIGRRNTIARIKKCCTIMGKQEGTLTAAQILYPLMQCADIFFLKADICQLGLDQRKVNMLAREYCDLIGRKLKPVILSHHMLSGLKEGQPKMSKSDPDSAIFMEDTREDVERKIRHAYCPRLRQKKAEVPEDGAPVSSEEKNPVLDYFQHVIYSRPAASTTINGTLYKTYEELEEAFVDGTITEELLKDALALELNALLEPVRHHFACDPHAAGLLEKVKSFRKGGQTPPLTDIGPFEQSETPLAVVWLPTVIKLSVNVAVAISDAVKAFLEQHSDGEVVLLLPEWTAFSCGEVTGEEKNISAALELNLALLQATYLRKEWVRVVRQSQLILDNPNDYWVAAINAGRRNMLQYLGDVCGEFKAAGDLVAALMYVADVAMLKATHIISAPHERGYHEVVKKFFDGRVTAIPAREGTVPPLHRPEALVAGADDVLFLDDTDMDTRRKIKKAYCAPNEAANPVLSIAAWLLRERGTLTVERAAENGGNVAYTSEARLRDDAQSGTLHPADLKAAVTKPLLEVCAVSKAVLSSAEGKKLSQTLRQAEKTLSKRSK

[10] = target: T4, Tyrosyl-tRNA synthetase, putative (Trypanosoma cruzi (strain CL Brener)); assay: Trypanosoma cruzi tyrosyl tRNA synthetase (TcYRS) SOP; format: functional; conditions: 30 µM
[11] = target: Chromo domain-containing protein 1 (Saccharomyces cerevisiae (strain ATCC 204508 / S288c) (Baker's yeast)) (UniProt P32657); assay: ScCHD-1 Enzyme Inhibition Assay; format: functional; conditions: 30 µM; also: in the data most compounds retested in dose-response had high values
Chromo domain-containing protein 1 (Saccharomyces cerevisiae (strain ATCC 204508 / S288c) (Baker's yeast)), sequence (P32657 whole entry, the tested form may be a part): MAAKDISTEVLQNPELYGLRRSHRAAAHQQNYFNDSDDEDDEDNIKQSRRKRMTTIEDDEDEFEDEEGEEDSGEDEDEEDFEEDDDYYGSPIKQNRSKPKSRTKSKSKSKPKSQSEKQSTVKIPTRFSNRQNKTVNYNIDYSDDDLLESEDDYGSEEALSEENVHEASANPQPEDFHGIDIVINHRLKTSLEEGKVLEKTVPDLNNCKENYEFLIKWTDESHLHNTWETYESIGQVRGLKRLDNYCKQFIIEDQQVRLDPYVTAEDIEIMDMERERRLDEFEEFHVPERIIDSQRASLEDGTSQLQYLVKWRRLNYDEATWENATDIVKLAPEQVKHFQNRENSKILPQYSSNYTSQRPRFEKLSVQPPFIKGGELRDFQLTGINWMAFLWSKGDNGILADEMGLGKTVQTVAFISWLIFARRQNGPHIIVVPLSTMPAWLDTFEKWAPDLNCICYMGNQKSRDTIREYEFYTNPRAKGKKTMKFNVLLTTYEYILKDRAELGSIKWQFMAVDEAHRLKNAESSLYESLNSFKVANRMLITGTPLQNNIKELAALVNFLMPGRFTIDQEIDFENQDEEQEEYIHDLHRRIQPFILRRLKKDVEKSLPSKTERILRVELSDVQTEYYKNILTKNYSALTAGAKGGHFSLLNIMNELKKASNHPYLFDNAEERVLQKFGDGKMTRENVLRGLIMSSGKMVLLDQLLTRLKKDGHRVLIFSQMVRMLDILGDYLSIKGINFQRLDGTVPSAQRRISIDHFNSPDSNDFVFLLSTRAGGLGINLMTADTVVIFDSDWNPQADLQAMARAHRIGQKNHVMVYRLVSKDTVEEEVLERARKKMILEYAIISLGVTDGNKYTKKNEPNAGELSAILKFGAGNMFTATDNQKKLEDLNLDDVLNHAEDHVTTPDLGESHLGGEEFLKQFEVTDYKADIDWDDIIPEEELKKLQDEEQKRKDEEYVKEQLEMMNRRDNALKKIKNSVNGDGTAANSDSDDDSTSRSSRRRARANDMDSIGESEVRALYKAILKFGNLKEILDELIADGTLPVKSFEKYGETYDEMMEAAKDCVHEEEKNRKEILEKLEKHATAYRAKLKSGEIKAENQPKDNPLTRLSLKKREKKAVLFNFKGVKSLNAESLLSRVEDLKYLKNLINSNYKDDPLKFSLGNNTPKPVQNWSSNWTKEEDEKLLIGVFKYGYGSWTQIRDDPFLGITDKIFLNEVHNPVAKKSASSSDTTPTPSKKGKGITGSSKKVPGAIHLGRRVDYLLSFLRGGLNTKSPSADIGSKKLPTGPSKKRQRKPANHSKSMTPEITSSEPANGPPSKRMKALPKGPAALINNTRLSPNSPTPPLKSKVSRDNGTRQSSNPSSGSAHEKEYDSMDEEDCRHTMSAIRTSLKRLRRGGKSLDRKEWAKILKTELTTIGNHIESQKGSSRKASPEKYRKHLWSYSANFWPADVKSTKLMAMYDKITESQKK

Compound	Percent Effect [1]	Percent Effect [2]	Percent Effect [3]	Percent Effect [4]	Percent Effect [5]	Percent Effect [6]	Percent Effect [7]	Percent Effect [8]	Percent Effect [9]	Percent Effect [10]	Percent Effect [11]
COC(=O)[C@H](C)NC(=O)c1cc(-c2cccc(Cl)c2)no1	-6.04%	5.26%	-4.37%	-0.548%	2.43%	-4.73%	21.2%	6.45%	5.32%	10.4%	-8.08%
COc1ccc(CC(=O)N2CCCCC2Cn2cccn2)cc1OC (configuration not stated)	-5.85%	7.89%	1.89%	0.458%	0.682%	-11.8%	6.81%	5.15%	0%	10.4%	-1.27%
Cc1ccccc1CSc1nc(N)cc(N2CCOC(C(N)=O)C2)n1 (configuration not stated)	-5.78%	2.7%	-2.45%	-7.55%	-4.4%	0.248%	10%	22.4%	6.45%	11.1%	-1.13%
Cc1cccc(OCCC(=O)N2CCCN(C(N)=O)CC2)c1C	-5.63%	-63.3%	-5.53%	-0.36%	-9.54%	3.8%	3.85%	27.5%	-3.45%	-8.86%	-6.9%
CCc1nnc(CN2CCN(C(=O)c3ccccn3)CC2)o1	0.554%	10.4%	1.99%	-1.91%	-0.881%	6.53%	4.45%	24.1%	5.71%	9.41%	-20.1%
COc1ccc(OC)c(C(C)Nc2nc3c(C)nn(C)c3c(=O)n2C)c1 (configuration not stated)	-5.58%	-5.2%	5.05%	1.13%	-6.2%	-22.1%	14.8%	38.9%	-2.15%	-3.7%	-5.55%
COc1ccc(OCCc2sc(C3(O)CCCNCC3)nc2C)cc1 (configuration not stated)	-5.55%	6.76%	2.86%	1.72%	0.198%	-6.73%	13.6%	21%	-3.23%	9.09%	-24.4%
CC(C)c1ccc(-c2nnn(CCNS(C)(=O)=O)n2)cc1	-4.75%	2.74%	0.921%	2.29%	4.96%	-2%	4.71%	-14%	-4.17%	8.64%	-0.501%
Cc1ncsc1C(=O)NC1CCN(CCC(N)=O)CC1	-5.32%	15.6%	-3%	11%	-2.62%	0.356%	4.56%	4.69%	4.85%	9.76%	-1.54%
Cc1cc(C(=O)N2CCc3ncc(CN4CCOCC4)n3CC2)no1	-4.01%	0%	1.62%	0.585%	0.0978%	-15.6%	-3.51%	-3.46%	-3.24%	-5.13%	8.28%
Cn1cc(CN2CCc3onc(COc4cccnc4)c3C2)cn1	6.35%	14.7%	17.2%	-10.2%	-9.43%	-5.11%	16.6%	11.8%	0%	5.13%	-10.7%
O=C(c1cccc(N2CCCC2=O)c1)N1CCCC(n2cncn2)C1 (configuration not stated)	-5.98%	13.5%	-31.2%	2.17%	-1.6%	-1.6%	-0.18%	7.08%	8.37%	13.6%	-5.4%
COc1cccc(CCC(=O)N2CCCC(n3cc(C)cn3)C2)c1 (configuration not stated)	0.219%	-3.8%	11.1%	-1.76%	-0.923%	9.25%	1.03%	-7.62%	-5.21%	0%	-20%
N#CC1(C(=O)NCCCNc2ccc(C(F)(F)F)cn2)CCCC1	0.186%	-2.63%	6.89%	5.29%	0.376%	1.53%	7.18%	23%	2.45%	4.88%	-0.995%
Cc1nnc(CN2CCN(CCOc3ccccc3C#N)CC2)n1C	-5%	13.2%	-7.44%	8.94%	5.7%	1.44%	7.87%	5.78%	3.45%	16.1%	-3.26%
Cc1nn(C)c2c(N3CCN(C(=O)NC4CCCCC4)CC3)ncnc12	-1.64%	9.33%	-2.22%	-3.41%	-5.5%	0.528%	11.7%	0.346%	2.12%	5.13%	-10.1%
O=C(c1ccc(Br)o1)N1CCN(Cc2ccc(OC(F)(F)F)cc2)CC1	-1.82%	5.48%	27.2%	-16.1%	-1.96%	-0.455%	8.87%	37.2%	2.15%	7.5%	-3.29%
O=S(=O)(CCNCc1ccc2c(c1)CCO2)N1CCOCC1	-6.32%	-2.7%	-3.09%	10.1%	-3.67%	-3.33%	11.7%	-0.791%	-0.529%	-4.88%	-4.8%
Cc1ccc(CNC2CCN(CCc3ccncc3)CC2)cc1C	-4.25%	-5.41%	-4.58%	7.82%	5.47%	18.8%	5.5%	-6.77%	2.97%	8.54%	29.8%
CN(C)c1ccc(C(=O)NCC2(O)CCOCC2)cc1	-4.98%	2.7%	-2.16%	3.55%	3.48%	3.33%	13.1%	-3.96%	5.82%	12.2%	-5.31%
Cc1nc(CNCC2CCCN2c2cccnn2)cs1 (configuration not stated)	-2.04%	-2.63%	1.93%	0.202%	-3.38%	6.51%	-1.84%	14.7%	2.45%	0%	4.5%
Cc1nc(C)n(C2CCCN(C(=O)c3ccc(F)cc3F)C2)n1 (configuration not stated)	-3.45%	0%	0.572%	-0.68%	2.73%	24.6%	11.2%	-8.13%	9.9%	18.3%	-7.11%
